GFP response vs DMSO, GFP response relative to DMSO and GFP response, % of DMSO data for 19 compounds are collected here from PubChem BioAssay.

The nature of experiment [1]: hit retest on RPL19A-GFP reporter strain – cell-based, S. cerevisiae, flow cytometry, cherry picks, mother/daughter gates, confirmation (AID 2270;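 active means GFP response below 50% of the DMSO control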). The note with it: 3 h, at 10 µM, stronger effect = lower value, 100 = same GFP as DMSO wells.
The nature of experiment [2]: yeast TOR pathway reporter LAP4-GFP change – cell-based, cherry picks, flow cytometry, mother/daughter gates, confirmation (AID 2271;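 active means GFP response above 150% of the DMSO control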;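 further: ratio of sample to DMSO plate mean so 100% equals DMSO level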). The conditions noted are these: S. cerevisiae LAP4-GFP strain, 3 h, at 10 µM, stronger effect = higher value, 100 means same as DMSO control.
Experiment [3] is described as follows: TOR pathway reporter MEP2-GFP, retest of hits – S. cerevisiae, flow cytometry GFP, cherry picks, confirmation (AID 2272;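 active means GFP response above 150% of the DMSO control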;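 further: ratio of well signal to plate DMSO mean so 100% equals DMSO level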). The note with it: S. cerevisiae MEP2-GFP strain, 3 h, at 10 µM, stronger effect = higher value.
Experiment [4] in a line: yeast AGP1-GFP fluorescence change, single-dose – cell-based, flow cytometry, S. cerevisiae, cherry picks, confirmation (AID 2273).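 Further: median GFP channel fluorescence over the whole cell population gate.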 The note with it: S. cerevisiae AGP1-GFP strain, 3 h, at 10 µM.
The nature of experiment [5]: TOR pathway CIT2 reporter hit retest – S. cerevisiae, GFP fusion, cherry picks, mother/daughter gates, confirmation (AID 2274). The note with it: S. cerevisiae CIT2-GFP strain, flow cytometry, 3 h, at 10 µM, stronger effect = higher value.
Setting [6] is: measured here: daughter cell gate.
Where [7] appears, read: measured here: mother cell gate.
Setting [8] is: measured here: daughter cell gate response.
[9] abbreviates: measured here: mother cell gate response.

Activity calls are given as the source filed them.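 How the source made its calls, unless noted: active means GFP response above 150% of the DMSO level; inconclusive means fewer than 70 events counted for a yeast strain; inactive means the rest.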

On to `CN(C)c1ccc(/C=C/c2ccc3ccccc3[n+]2C)cc1`, for which the GFP response vs DMSO in experiment [1] was 95.3% (inactive); in experiment [1] (setting [6]), 90%; in experiment [1] (setting [7]), 88.7%; in experiment [3], 107% (inactive). In addition, the GFP response relative to DMSO in experiment [2] was 98.7% (inactive). The GFP response, % of DMSO in experiment [4] is 89.5% (inactive); in experiment [5] it was 107% (inactive); in experiment [5] (setting [7]), 95.5%.
Regarding `Cc1ccc(/C=C/c2ccc(N(C)C)cc2)[n+](C)c1`, the GFP response vs DMSO was 101% (inactive) in experiment [1], 94.2% in experiment [1] (setting [6]), 93.8% in experiment [1] (setting [7]) and 133% (inactive) in experiment [3]. Further, the GFP response relative to DMSO in experiment [2] is 119% (inactive). Moreover, the GFP response, % of DMSO in experiment [4] is 103% (inactive); in experiment [5], 121% (inactive); in experiment [5] (setting [6]), 121%; in experiment [5] (setting [7]) it was 110%.
For the compound `Cc1ccc(C2CCN(C(=S)Nc3cccc(Cl)c3)C2)cc1` (stereo not given), the GFP response vs DMSO was 96.2% (inactive) in experiment [1], 95.7% in experiment [1] (setting [6]), 97.4% in experiment [1] (setting [7]) and 97.5% (inactive) in experiment [3]. Also, the GFP response relative to DMSO in experiment [2] was 119% (inactive). Further, the GFP response, % of DMSO is 93.2% (inactive) in experiment [4], 92.1% (inactive) in experiment [5], 90.9% in experiment [5] (setting [6]) and 95.6% in experiment [5] (setting [7]).
Consider `CC1=C/C(=N\OS(=O)(=O)c2ccccc2)C(C)=CC1=O`, for which the GFP response vs DMSO in experiment [1] was 79.2% (inactive); in experiment [1] (setting [7]), 66.3%; in experiment [3] it was 118% (inactive). Moreover, the GFP response relative to DMSO in experiment [2] is 262% (active); in experiment [2] (setting [8]), 136%; in experiment [2] (setting [9]), 243%. Besides, the GFP response, % of DMSO is 108% (inactive) in experiment [4], 98.8% (inactive) in experiment [5], 117% in experiment [5] (setting [6]) and 88.2% in experiment [5] (setting [7]).
As for `N#C/C(=C/c1ccc(N2CCOCC2)o1)c1ccc(Cl)cc1`, the GFP response vs DMSO in experiment [1] was 96.8% (inactive); in experiment [1] (setting [6]) it was 93.4%; in experiment [1] (setting [7]), 91.5%; in experiment [3], 104% (inactive). Also, the GFP response relative to DMSO in experiment [2] is 109% (inactive). The GFP response, % of DMSO is 95.8% (inactive) in experiment [4], 104% (inactive) in experiment [5], 108% in experiment [5] (setting [6]) and 96.8% in experiment [5] (setting [7]).
`O=C(c1cccc(COc2ccc(Cl)cc2Cl)c1)N1CCN(c2ccccn2)CC1`: the GFP response vs DMSO in experiment [1] is 80% (inactive); in experiment [1] (setting [6]) it was 83.6%; in experiment [3], 103% (inactive). Further, the GFP response relative to DMSO was 114% (inactive) in experiment [2], 107% in experiment [2] (setting [8]) and 117% in experiment [2] (setting [9]). Further, the GFP response, % of DMSO in experiment [4] is 86.6% (inactive); in experiment [5], 95.9% (inactive); in experiment [5] (setting [6]), 90.2%; in experiment [5] (setting [7]) it was 95.6%.
As for `COc1ccccc1C1C2=C(CC(C)(C)CC2=O)N(CC(=O)O)C2=C1C(=O)CC(C)(C)C2`, the GFP response vs DMSO is 102% (inactive) in experiment [1], 93% in experiment [1] (setting [6]), 94% in experiment [1] (setting [7]) and 133% (inactive) in experiment [3]. In addition, in experiment [2], the GFP response relative to DMSO was 105% (inactive). For the same compound, the GFP response, % of DMSO in experiment [4] is 98.9% (inactive); in experiment [5], 117% (inactive); in experiment [5] (setting [6]) it was 118%; in experiment [5] (setting [7]), 107%.
Consider `CCc1ccc(C2CC(c3ccco3)=NN2S(C)(=O)=O)cc1` (stereo not given), for which the GFP response vs DMSO in experiment [1] was 108% (inactive); in experiment [1] (setting [6]) it was 108%; in experiment [1] (setting [7]) it was 101%; in experiment [3], 180% (active). The GFP response relative to DMSO in experiment [2] is 131% (inactive). Further, the GFP response, % of DMSO in experiment [4] was 108% (inactive); in experiment [5] it was 188% (active).
`C/C(=N\NC(=O)c1ccc(Cl)c(Cl)c1)c1ccccn1`: the GFP response vs DMSO in experiment [1] is 104% (inactive); in experiment [1] (setting [6]), 96.4%; in experiment [1] (setting [7]) it was 88.5%; in experiment [3], 118% (inactive). In addition, the GFP response relative to DMSO in experiment [2] is 269% (active). The GFP response, % of DMSO in experiment [4] is 127% (inactive); in experiment [5], 114% (inactive); in experiment [5] (setting [6]), 97.6%; in experiment [5] (setting [7]), 99.3%.
With `Cc1ccc(CS(=O)(=O)c2ncc(Cl)c(C(=O)Nc3nnc(C(C)C)s3)n2)cc1`, the GFP response vs DMSO in experiment [1] was 96.2% (inactive); in experiment [1] (setting [6]) it was 96.1%; in experiment [1] (setting [7]), 94%; in experiment [3], 103% (inactive). The GFP response relative to DMSO in experiment [2] was 108% (inactive); in experiment [2] (setting [9]) it was 99.5%. Moreover, the GFP response, % of DMSO in experiment [4] was 100% (inactive); in experiment [5] it was 101% (inactive); in experiment [5] (setting [6]), 94%; in experiment [5] (setting [7]), 100%.
In the case of `COc1ccccc1-c1noc(-c2cccnc2)n1`, the GFP response vs DMSO in experiment [1] was 95.3% (inactive); in experiment [1] (setting [6]) it was 93%; in experiment [1] (setting [7]), 95.4%; in experiment [3], 108% (inactive). Besides, the GFP response relative to DMSO in experiment [2] is 97.7% (inactive). Moreover, the GFP response, % of DMSO is 96.6% (inactive) in experiment [4], 95.8% (inactive) in experiment [5], 88.7% in experiment [5] (setting [6]) and 82.6% in experiment [5] (setting [7]).
As for `Cc1cccc(CS(=O)(=O)c2ncc(Cl)c(C(=O)Nc3nnc(C(C)C)s3)n2)c1`, the GFP response vs DMSO in experiment [1] is 96.7% (inactive); in experiment [3] it was 99.3% (inactive). The results for the GFP response relative to DMSO in experiment [2], in experiment [2] (setting [8]) and in experiment [2] (setting [9]) were 106% (inactive), 108% and 105%, respectively. Also, the GFP response, % of DMSO in experiment [4] was 102% (inactive); in experiment [5], 103% (inactive); in experiment [5] (setting [6]), 99.3%; in experiment [5] (setting [7]), 104%.
With `CCN(CC)c1ccc2cc(C(=O)O)c(=O)oc2c1`, the GFP response vs DMSO in experiment [1] was 95.1% (inactive); in experiment [1] (setting [6]), 89.9%; in experiment [1] (setting [7]) it was 94.2%; in experiment [3], 110% (inactive). In experiment [2], the GFP response relative to DMSO is 126% (inactive). For the same compound, the GFP response, % of DMSO in experiment [4] was 105% (inactive); in experiment [5], 94.4% (inactive).
Consider `CCCc1[nH]nc2c1C(c1ccc(OC(=O)N3CCOCC3)c(OC)c1)C(C#N)=C(N)O2` (stereo not given), for which the GFP response vs DMSO was 100% (inactive) in experiment [1], 101% in experiment [1] (setting [6]), 95.4% in experiment [1] (setting [7]) and 100% (inactive) in experiment [3]. For the same compound, the GFP response relative to DMSO in experiment [2] was 102% (inactive). The GFP response, % of DMSO in experiment [4] is 97.8% (inactive); in experiment [5] it was 97.8% (inactive); in experiment [5] (setting [6]), 89.9%; in experiment [5] (setting [7]), 97.7%.
Consider `COc1ccc(C2C3=C(CCCC3=O)N(CC(=O)O)C3=C2C(=O)CCC3)cc1Cl`, for which the GFP response vs DMSO in experiment [1] is 102% (inactive); in experiment [1] (setting [6]), 99%; in experiment [1] (setting [7]) it was 98.5%; in experiment [3], 100% (inactive). Moreover, in experiment [2], the GFP response relative to DMSO is 93.8% (inactive). For the same compound, the GFP response, % of DMSO was 104% (inactive) in experiment [4], 111% (inactive) in experiment [5], 111% in experiment [5] (setting [6]) and 111% in experiment [5] (setting [7]).
`CCc1nnc(NC(=O)c2nc(S(=O)(=O)Cc3ccccc3)ncc2Cl)s1`: the GFP response vs DMSO was 94.9% (inactive) in experiment [1], 95.9% in experiment [1] (setting [6]), 91.4% in experiment [1] (setting [7]) and 103% (inactive) in experiment [3]. In addition, the GFP response relative to DMSO in experiment [2] was 98.9% (inactive). Moreover, the GFP response, % of DMSO in experiment [4] is 97.3% (inactive); in experiment [5], 101% (inactive); in experiment [5] (setting [6]), 103%; in experiment [5] (setting [7]), 97.1%.
For the compound `CCOC(=O)C(C(=O)OCC)C(C(=O)OCC)N1CCOCC1` (stereo not given), the values for the GFP response vs DMSO in experiment [1], in experiment [1] (setting [7]) and in experiment [3] were 74.1% (inactive), 61.4% and 108% (inactive), respectively. For the same compound, the GFP response relative to DMSO in experiment [2] is 182% (active); in experiment [2] (setting [8]) it was 158%; in experiment [2] (setting [9]), 165%. Further, the GFP response, % of DMSO in experiment [4] was 90.2% (inactive); in experiment [5], 86.1% (inactive); in experiment [5] (setting [6]), 105%; in experiment [5] (setting [7]) it was 72.5%.
For the compound `Cc1cc(NCCOCCO)n2ncc(-c3ccc(Cl)cc3)c2n1`, the GFP response vs DMSO in experiment [1] was 94.3% (inactive); in experiment [1] (setting [6]), 93.1%; in experiment [1] (setting [7]), 89.1%; in experiment [3], 106% (inactive). Moreover, the GFP response relative to DMSO in experiment [2] is 100% (inactive). Also, the GFP response, % of DMSO was 105% (inactive) in experiment [4], 102% (inactive) in experiment [5], 102% in experiment [5] (setting [6]) and 96.8% in experiment [5] (setting [7]).
On to `O=C(O)CCC(=O)OCC1CCCCC1`, for which the GFP response vs DMSO in experiment [1] is 96.7% (inactive); in experiment [1] (setting [6]), 97.6%; in experiment [1] (setting [7]), 95.6%; in experiment [3] it was 103% (inactive). Also, the GFP response relative to DMSO in experiment [2] is 104% (inactive). In addition, the GFP response, % of DMSO is 99.3% (inactive) in experiment [4], 98.6% (inactive) in experiment [5], 95.8% in experiment [5] (setting [6]) and 94.9% in experiment [5] (setting [7]).
